A number with no mark means an inactive call. Results filed as inconclusive are left out. A call without a number means that no potency is given here. Active and inactive are the calls of the source. The call rests on the fitted dose curve; in most records, active means well fitted curve in the direction sought with a large enough effect; inconclusive means small, poorly fitted or top-dose-only effect, or another doubt; inactive means no such curve, though single readings can be large; an effect the other way counts as inactive or inconclusive.
What was measured:
[1] = target: Cytochrome P450 2D6 (Homo sapiens) (UniProt P10635); assay: qHTS Assay for Inhibitors and Substrates of Cytochrome P450 2D6 (AID 891); further: nearly all actives have a fitted effect of over 60% in size; further: potency means the concentration at half of the fitted maximal effect
Outline: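 Luminescent read-out of luciferin formed by 5 nM human CYP2D6 demethylating 30 uM Luciferin-ME EGE (Km level) over 60 min at room temperature after NADPH regeneration addition. Data normalized to full inhibition by 1.43 uM quinidine.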

[2] = qHTS Assay for Identification of Small Molecule Agonists for Thrombopoietin (TPO) Signaling Pathway (AID 917); further: potency means the concentration at half of the fitted maximal effect
Outline: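 Cell-based luciferase reporter screen. Mouse Ba/F3 line stably expressing human TPO receptor; IL-3 removed overnight before plating. Co-treatment with compound and EC50 TPO (26 pM), 24 hrs at 37 C, then luminescence.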

[3] = target: Muscarinic acetylcholine receptor M1 (Rattus norvegicus) (UniProt P08482); assay: qHTS Assay for Antagonists of Acetylcholine Muscarinic M1 Receptor: Measurement of IP-One Response (AID 944); further: nearly all actives have a fitted effect of over 75% in size
Outline: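 Antagonist mode with rat M1 receptor transfected into CHO cells. Compound is added first for 10 min, carbachol at its EC80 follows for 30 min, and lysis reagents then allow TR-FRET detection of accumulated IP1.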

[4] = target: Pyruvate kinase (Leishmania mexicana) (UniProt Q27686); assay: qHTS Validation Assay for Inhibitors of Leishmania Mexicana Pyruvate Kinase (AID 945)
Outline: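 Eight-point qHTS titrations in triplicate, data normalized to DMSO neutral control. Reaction: 0.2 nM LmPYK E451W mutant, 0.5 mM PEP, 0.1 mM ADP, 7 mM MgCl2, pH 7.2, one hour at room temperature; luminescent ATP detection.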

[5] = target: Rap guanine nucleotide exchange factor 3 (Homo sapiens) (UniProt O95398); assay: Confirmatory qHTS for antagonist of cAMP-regulated guanine nucleotide exchange factor 3 (EPAC1) (AID 1645880); further: nearly all actives have a fitted effect of over 55% in size
Outline: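 Released BODIPY-GDP fluoresces less than Rap1-bound BODIPY-GDP; the signal is followed at 480/540 nm at 5-min intervals over 30 min, after 5 min at room temperature. Reactions contain 100 nM EPAC1, 250 nM RAP1B-BODIPY-GDP and 50 uM GDP; results are normalized to ATA and DMSO.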

[6] = target: Rap guanine nucleotide exchange factor 3 (Homo sapiens) (UniProt O95398); assay: Confirmatory qHTS for agonist of cAMP-regulated guanine nucleotide exchange factor 3 (EPAC1) (AID 1645881);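 further: EPAC1 catalysed release of BODIPY-GDP from Rap1B seen as fluorescence loss; nearly all actives have a fitted effect of over 75% in size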
[7] = target: Rap guanine nucleotide exchange factor 4 (Homo sapiens) (UniProt Q8WZA2); assay: Confirmatory qHTS for agonist of cAMP-regulated guanine nucleotide exchange factor 4 (EPAC2) (AID 1645884);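 further: nucleotide exchange releases bodipy-GDP from Rap1 and this lowers its fluorescence; nearly all actives have a fitted effect of over 65% in size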
[8] = target: Rap guanine nucleotide exchange factor 4 (Homo sapiens) (UniProt Q8WZA2); assay: Confirmatory qHTS for antagonist of cAMP-regulated guanine nucleotide exchange factor 4 (EPAC2) (AID 1645885); further: nearly all actives have a fitted effect of over 25% in size; further: potency means the concentration at half of the fitted maximal effect
[9] = Confirmation and Secondary Assay for Modulators of Hemoglobin Beta Chain Splicing at IVS2 654 locus (AID 910);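 further: HeLa cells stably carrying EGFP split by mutant beta-globin IVS2-654 intron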
Outline: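 Readout: per-well total peak green fluorescence (488 nm ex, 500–520 nm em) from objects 5–250 µm, reflecting correct splicing of an EGFP-654 reporter. Compounds were applied for 2 days at 37 °C to overnight-plated HeLa EGFP-654 cells; controls were DMSO and 500 nM IVS2-654 PNA.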

[10] = Confirmation and Secondary Assay for Modulators of Hemoglobin Beta Chain Splicing at IVS2 705 locus (AID 930);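 further: HeLa cells stably expressing the EGFP-705 splicing reporter; GFP fluorescence per well restored by corrected splicing of the IVS2-705 intron in EGFP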
Outline: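 HeLa cells stably carrying EGFP interrupted by mutant beta-globin intron 2 (IVS2-705) treated 2 days at 37C with compound; 500 nM antisense PNA as control. Correct splicing read as total peak GFP intensity per well by laser-scanning cytometry.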

[11] = target: Luciferin 4-monooxygenase (Photinus pyralis) (UniProt P08659); assay: Biochemical firefly luciferase enzyme assay for NPC (AID 624030);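 further: purified P. pyralis luciferase at 10 nM with luciferin and ATP substrate; nearly all actives have a fitted effect of over 70% in size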
Outline: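 Direct inhibition of firefly luciferase enzyme (10 nM final, 50 mM Tris Acetate) assessed by luminescence within 5 minutes. Percent activity scaled between DMSO and PTC124 positive control, with concentration-effect curves classified by fit quality and response.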

[12] = qHTS profiling for inhibitors of Plasmodium falciparum proliferation (AID 504749); further: nearly all actives have a fitted effect of over 60% in size; conditions: P. falciparum in erythrocytes, SYBR Green DNA, 72 h, at 12.8 µM (top of the series)
Outline: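 SYBR Green fluorescence of parasite DNA, read after lysis and overnight dark incubation, measured growth over 72 h in erythrocyte culture at 0.3% parasitemia and 2.5% hematocrit. Data normalised to DMSO and 0.29 uM artemisinin, with plate-drift correction.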

[13] = Primary qHTS for inhibitors of nuclear receptor binding SET domain protein 2 (NSD2) in an RCH-ACV wild type WT cells (2C) (AID 1645877); further: nearly all actives have a fitted effect of over 70% in size; further: potency means the concentration at half of the fitted maximal effect
[14] = Primary qHTS for inhibitors of nuclear receptor binding SET domain protein 2 (NSD2) in an isogenic RCH-ACV NSD2 p.E1099K mutant (9B) (AID 1645876); further: nearly all actives have a fitted effect of over 70% in size
[15] = target: Glutathione peroxidase 1 (Homo sapiens) (UniProt P07203); assay: Primary qHTS Assay for Inhibitors of Recombinant Selenoprotein Glutathione Peroxidase 1 (GPX1) (AID 1845191); further: nearly all actives have a fitted effect of over 65% in size
Outline: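 NADPH consumption tracked by fluorescence at 340/450 nm between t=0 and t=15 min, room temperature. Final mix: 10 nM GPX1, 100 nM glutathione reductase, 1 mM GSH, 0.5 mM NADPH, 0.5 mM cumene hydroperoxide, 0.01% BSA; 30 min compound–enzyme preincubation.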

[16] = target: Phospholipid hydroperoxide glutathione peroxidase GPX4 (Homo sapiens) (UniProt P36969); assay: Primary qHTS Assay for Inhibitors of Recombinant Selenoprotein Glutathione Peroxidase 4 (GPX4) (AID 1845192); conditions: outcome: dose series up to 50 µM unless noted; further: nearly all actives have a fitted effect of over 65% in size
Outline: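 NADPH consumption followed by fluorescence at 340/450 nm, t=0 and after 15 min at room temperature. Reaction started with cumene hydroperoxide (0.5 mM final) after 30 min compound–GPX4 preincubation; final 200 nM GPX4, 100 nM GR, 1 mM GSH, 0.5 mM NADPH.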

[17] = target: Alpha-galactosidase A (Homo sapiens) (UniProt P06280); assay: Counterscreen for Glucocerebrosidase Inhibitors: qHTS Assay for Human alpha-Galactosidase at pH 4.5 (AID 992)
Outline: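 Citrate buffer pH 4.5, Tween-20 0.005%. Enzyme 2 nM, substrate 80 uM, 20 min RT. Stop pH 10. Fluorescence Ex 365/Em 440. AC50 by Hill fit.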

[18] = target: DNA repair nuclease/redox regulator APEX1 (Homo sapiens) (UniProt P27695); assay: qHTS Validation Assay for Inhibitors of the Human Apurinic/apyrimidinic Endonuclease 1 (APE1) (AID 1705;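 further: TAMRA fluorescence gain over two minutes as APE1 cuts a quenched THF abasic duplex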)
Outline: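 qHTS, 1536-well. APE1 + cpd 15 min RT → 50 nM TAMRA/BHQ-2 THF-abasic dsDNA substrate → kinetic fluorescence, 3 reads/60 s; delta(read3−read1) = reaction progress. No-enzyme buffer = negative control.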

[19] = Counterscreen for APE1 Inhibitors: Fluorescent Dye Displacement Validation Assay (AID 1707)
Outline: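 Signal: ThO fluorescence (ex 480 nm/em 540 nm) on binding 50 nM dsDNA; displacement by test compound reduces it. Conditions: 250 nM dye, 50 mM Tris-HCl pH7.5, 2 mM MgCl2, 50mM NaCl, 0.01% Tween-20.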

[20] = qHTS for differential inhibitors of proliferation of Plasmodium falciparum line 3D7 (AID 1876);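 further: parasite growth measured after three days of culture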

Rap guanine nucleotide exchange factor 3 (Homo sapiens), sequence (O95398 whole entry, looked up): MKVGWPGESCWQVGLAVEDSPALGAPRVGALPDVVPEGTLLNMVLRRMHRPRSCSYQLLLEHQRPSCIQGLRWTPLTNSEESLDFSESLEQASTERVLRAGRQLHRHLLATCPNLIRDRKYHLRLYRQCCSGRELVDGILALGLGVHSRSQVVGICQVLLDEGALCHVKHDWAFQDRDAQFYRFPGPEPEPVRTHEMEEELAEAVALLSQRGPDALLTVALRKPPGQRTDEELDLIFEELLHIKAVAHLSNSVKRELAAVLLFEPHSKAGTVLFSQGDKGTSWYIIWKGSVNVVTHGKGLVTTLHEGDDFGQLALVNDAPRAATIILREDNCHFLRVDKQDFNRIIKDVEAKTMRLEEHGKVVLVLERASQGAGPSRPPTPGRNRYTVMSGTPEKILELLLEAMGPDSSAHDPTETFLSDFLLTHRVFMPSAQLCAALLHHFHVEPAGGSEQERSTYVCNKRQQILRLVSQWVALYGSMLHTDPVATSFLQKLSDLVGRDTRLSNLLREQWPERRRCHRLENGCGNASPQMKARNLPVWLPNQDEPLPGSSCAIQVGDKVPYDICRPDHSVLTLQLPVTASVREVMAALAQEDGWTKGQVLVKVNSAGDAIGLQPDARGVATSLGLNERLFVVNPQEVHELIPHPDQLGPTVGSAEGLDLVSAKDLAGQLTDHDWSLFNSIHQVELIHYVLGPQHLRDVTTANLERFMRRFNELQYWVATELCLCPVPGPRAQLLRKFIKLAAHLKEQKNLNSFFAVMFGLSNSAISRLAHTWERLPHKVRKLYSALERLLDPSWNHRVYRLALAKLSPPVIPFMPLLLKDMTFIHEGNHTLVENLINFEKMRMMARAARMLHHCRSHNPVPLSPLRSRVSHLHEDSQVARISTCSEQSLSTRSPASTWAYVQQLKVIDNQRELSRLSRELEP
Pyruvate kinase (Leishmania mexicana), sequence (Q27686 2-499 E452W): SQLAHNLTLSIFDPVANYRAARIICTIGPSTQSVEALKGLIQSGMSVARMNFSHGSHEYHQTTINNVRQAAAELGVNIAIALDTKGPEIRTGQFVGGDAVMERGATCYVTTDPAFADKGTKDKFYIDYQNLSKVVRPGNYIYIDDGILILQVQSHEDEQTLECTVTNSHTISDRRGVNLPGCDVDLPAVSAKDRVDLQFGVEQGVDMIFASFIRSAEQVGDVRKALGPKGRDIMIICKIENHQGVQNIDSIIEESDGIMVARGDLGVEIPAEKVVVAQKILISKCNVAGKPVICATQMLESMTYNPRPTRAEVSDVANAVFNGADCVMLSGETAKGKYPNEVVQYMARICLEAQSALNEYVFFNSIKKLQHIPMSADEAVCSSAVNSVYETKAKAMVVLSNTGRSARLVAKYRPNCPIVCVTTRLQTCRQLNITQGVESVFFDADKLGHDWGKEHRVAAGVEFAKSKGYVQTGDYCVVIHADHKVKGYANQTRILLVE
Luciferin 4-monooxygenase (Photinus pyralis), sequence (P08659 whole entry, looked up): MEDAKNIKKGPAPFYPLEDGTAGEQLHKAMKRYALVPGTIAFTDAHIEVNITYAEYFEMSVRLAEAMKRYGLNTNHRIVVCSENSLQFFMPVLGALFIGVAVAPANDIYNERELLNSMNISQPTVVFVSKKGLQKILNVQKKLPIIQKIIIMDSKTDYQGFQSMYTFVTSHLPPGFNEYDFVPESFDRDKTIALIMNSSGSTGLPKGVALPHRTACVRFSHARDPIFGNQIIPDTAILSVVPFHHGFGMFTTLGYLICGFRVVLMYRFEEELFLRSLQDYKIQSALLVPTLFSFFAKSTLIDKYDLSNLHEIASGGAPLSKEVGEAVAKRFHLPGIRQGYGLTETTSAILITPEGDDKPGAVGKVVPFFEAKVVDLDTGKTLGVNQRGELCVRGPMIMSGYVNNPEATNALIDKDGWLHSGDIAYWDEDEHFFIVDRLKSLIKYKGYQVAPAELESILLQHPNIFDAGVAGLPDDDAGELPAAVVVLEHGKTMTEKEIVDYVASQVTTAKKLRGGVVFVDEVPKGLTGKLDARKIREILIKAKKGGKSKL
Phospholipid hydroperoxide glutathione peroxidase GPX4 (Homo sapiens), sequence (P36969 whole entry, looked up): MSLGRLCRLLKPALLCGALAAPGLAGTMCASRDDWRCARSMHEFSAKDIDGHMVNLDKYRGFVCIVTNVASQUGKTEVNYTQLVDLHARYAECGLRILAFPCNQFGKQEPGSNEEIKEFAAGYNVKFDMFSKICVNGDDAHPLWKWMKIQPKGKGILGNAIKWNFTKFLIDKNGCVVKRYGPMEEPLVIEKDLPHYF
Glutathione peroxidase 1 (Homo sapiens), sequence (P07203 whole entry, looked up): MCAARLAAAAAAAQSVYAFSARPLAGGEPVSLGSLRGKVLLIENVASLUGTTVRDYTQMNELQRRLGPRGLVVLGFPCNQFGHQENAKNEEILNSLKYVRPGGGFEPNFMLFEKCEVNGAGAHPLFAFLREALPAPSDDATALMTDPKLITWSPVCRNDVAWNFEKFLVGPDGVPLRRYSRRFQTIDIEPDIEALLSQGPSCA
Alpha-galactosidase A (Homo sapiens), sequence (P06280 whole entry, looked up): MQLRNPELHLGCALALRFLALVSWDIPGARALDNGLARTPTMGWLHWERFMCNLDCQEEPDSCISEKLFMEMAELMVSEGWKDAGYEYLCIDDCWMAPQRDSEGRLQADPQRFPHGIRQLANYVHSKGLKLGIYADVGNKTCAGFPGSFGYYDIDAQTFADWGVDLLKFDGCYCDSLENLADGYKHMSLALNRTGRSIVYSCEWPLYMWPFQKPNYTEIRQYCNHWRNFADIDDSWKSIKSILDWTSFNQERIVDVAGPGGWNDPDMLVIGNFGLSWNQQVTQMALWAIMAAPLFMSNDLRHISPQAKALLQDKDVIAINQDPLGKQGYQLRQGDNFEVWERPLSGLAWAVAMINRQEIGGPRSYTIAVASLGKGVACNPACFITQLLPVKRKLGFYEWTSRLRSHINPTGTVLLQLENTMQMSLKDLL
Rap guanine nucleotide exchange factor 4 (Homo sapiens), sequence (Q8WZA2 whole entry, looked up): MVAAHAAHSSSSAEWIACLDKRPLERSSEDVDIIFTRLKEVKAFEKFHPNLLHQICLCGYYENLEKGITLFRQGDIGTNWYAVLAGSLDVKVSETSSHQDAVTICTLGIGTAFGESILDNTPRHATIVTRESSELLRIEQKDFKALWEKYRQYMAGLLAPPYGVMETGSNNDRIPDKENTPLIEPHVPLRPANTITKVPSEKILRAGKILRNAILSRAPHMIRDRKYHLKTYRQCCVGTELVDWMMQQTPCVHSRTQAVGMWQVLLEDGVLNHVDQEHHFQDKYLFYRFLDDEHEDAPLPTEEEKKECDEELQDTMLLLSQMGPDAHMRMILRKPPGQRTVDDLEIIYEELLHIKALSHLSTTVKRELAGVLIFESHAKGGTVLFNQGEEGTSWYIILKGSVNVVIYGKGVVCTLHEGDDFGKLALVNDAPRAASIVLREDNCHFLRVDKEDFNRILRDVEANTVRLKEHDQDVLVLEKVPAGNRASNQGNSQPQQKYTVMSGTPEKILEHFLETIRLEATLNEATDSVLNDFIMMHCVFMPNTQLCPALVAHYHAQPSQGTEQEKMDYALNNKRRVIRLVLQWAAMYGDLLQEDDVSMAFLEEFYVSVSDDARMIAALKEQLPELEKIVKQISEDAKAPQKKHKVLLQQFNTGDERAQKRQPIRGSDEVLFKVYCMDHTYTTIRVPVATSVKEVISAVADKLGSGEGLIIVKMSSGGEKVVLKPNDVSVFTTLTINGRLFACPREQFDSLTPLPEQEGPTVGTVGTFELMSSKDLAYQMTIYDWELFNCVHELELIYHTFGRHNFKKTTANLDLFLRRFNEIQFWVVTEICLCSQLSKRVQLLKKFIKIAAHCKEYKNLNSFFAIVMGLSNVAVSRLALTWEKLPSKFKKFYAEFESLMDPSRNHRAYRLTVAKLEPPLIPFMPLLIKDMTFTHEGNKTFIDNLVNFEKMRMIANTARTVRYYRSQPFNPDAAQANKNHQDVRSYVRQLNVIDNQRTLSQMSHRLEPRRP
Cytochrome P450 2D6 (Homo sapiens), sequence (P10635 whole entry, looked up): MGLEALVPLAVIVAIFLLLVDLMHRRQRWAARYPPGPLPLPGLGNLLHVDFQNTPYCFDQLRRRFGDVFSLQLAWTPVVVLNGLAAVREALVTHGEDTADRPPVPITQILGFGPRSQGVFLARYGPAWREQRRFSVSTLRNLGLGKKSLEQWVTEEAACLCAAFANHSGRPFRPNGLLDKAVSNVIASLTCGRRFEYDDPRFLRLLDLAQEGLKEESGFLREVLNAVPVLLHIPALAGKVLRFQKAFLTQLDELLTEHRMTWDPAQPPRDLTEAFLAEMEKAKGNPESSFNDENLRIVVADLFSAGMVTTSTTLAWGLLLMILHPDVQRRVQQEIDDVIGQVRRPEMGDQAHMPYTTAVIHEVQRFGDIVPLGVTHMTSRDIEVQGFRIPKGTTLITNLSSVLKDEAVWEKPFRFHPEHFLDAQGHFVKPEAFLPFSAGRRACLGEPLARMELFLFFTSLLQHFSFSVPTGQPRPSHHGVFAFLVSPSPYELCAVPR
Muscarinic acetylcholine receptor M1 (Rattus norvegicus), sequence (P08482 whole entry, looked up): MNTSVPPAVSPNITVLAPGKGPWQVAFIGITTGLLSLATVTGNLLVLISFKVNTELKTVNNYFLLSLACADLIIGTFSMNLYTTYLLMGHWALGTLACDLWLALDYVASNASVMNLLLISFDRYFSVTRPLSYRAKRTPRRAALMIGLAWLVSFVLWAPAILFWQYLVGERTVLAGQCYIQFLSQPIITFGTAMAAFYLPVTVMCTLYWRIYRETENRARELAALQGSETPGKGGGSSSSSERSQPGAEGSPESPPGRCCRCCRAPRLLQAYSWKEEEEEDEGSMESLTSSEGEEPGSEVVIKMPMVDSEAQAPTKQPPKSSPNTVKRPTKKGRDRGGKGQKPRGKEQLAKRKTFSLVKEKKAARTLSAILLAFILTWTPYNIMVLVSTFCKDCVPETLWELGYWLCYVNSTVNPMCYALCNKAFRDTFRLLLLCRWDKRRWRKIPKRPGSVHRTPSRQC

Q: With CCn1ccnc1C[C@@H]1COc2ccccc2O1 as the compound, how does the Potency [1] read?
A: 1.58 µM (active)

Q: And the Potency [2]?
A: inactive

Q: What about the Potency [3] of the same compound?
A: inactive

Q: And the Potency [4]?
A: inactive

Q: What about the Potency [5] of the same compound?
A: inactive

Q: And the outcome [6]?
A: inactive

Q: And the outcome [7]?
A: inactive

Q: And the Potency [8]?
A: 17.5 µM (active)

Q: What does the source list for C[C@@H](C(=O)O)c1ccc(-c2ccccc2)c(F)c1?
A: outcome [9]: inactive; outcome [10]: inactive; Potency [11]: inactive; activity, negative = inhibition ([12]; parasite line A): 6.83%; activity, negative = inhibition ([12]; parasite line B): 6.59%

Q: For CC1(C)CO[C@H](CC(=O)O)CN1, which Potency [1] is on record?
A: 0.0063 µM (active)

Q: For CCOC(=O)[C@@]12C[C@@H]1/C(=N/O)c1ccccc1O2, which Potency [2] is on record?
A: inactive

Q: What about the Potency [3] of the same compound?
A: inactive

Q: What about the Potency [5] of the same compound?
A: inactive

Q: And the outcome [6]?
A: inactive

Q: And the outcome [7]?
A: inactive

Q: And the Potency [8]?
A: inactive

Q: Which Potency [13] does the source give for N#CC(=C(/N)Sc1ccccc1N)/C(C#N)=C(/N)Sc1ccccc1N here?
A: 14.6 µM (active)

Q: For CCOC(=O)C(CCc1ccccc1)NC1CCc2ccccc2N(CC(=O)O)C1=O (stereo not given), which outcome [9] is on record?
A: inactive

Q: What about the outcome [10] of the same compound?
A: inactive

Q: What about the Potency [11] of the same compound?
A: inactive

Q: With CNC(=O)[C@H]1O[C@@H](n2cnc3c(NCc4cccc(I)c4)nc(Cl)nc32)[C@H](O)[C@@H]1O as the compound, how does the Potency [14] read?
A: inactive

Q: And the Potency [13]?
A: inactive

Q: What about the Potency [15] of the same compound?
A: inactive

Q: And the Potency [16]?
A: inactive

Q: With C[C@@]12C(=O)OC(=O)[C@@]1(C)[C@@H]1CC[C@@H]2O1 as the compound, how does the Potency [5] read?
A: inactive

Q: And the outcome [6]?
A: inactive

Q: And the outcome [7]?
A: inactive

Q: What about the Potency [8] of the same compound?
A: inactive

Q: With NC(N)=NN=Cc1c(Cl)cccc1Cl as the compound, how does the Potency [2] read?
A: inactive

Q: What about the Potency [3] of the same compound?
A: inactive

Q: And the outcome [17]?
A: inactive

Q: Which Potency [3] does the source give for C[N+](C)(C)CCC(=O)c1cccc2ccccc12 here?
A: inactive

Q: And the outcome [17]?
A: inactive

Q: What about the Potency [18] of the same compound?
A: inactive

Q: And the Potency [19]?
A: inactive

Q: And the Potency [20]?
A: inactive

Q: For Cc1ccc(NC2=CC(=O)c3sc(C)nc3C2=O)cc1, which Potency [15] is on record?
A: inactive

Q: For OCc1cc([C@@H](O)CNCCCCCCOCCCCc2ccccc2)ccc1O, which Potency [11] is on record?
A: inactive

Q: For c1ccc(-c2n[nH]c3c2oc2ccccc23)cc1, which Potency [15] is on record?
A: inactive

Q: What does the source list for N[C@H](Cc1ccccc1)C(=O)O?
A: Potency [15]: inactive; Potency [16]: inactive

Q: For COc1cc([C@@H]2c3cc4c(cc3C(O[C@@H]3O[C@@H]5CO[C@@H](c6cccs6)OC5[C@H](O)[C@H]3O)C3COC(=O)[C@@H]32)OCO4)cc(OC)c1O (stereo not given in full), which Potency [15] is on record?
A: inactive

Q: And the Potency [16]?
A: inactive

Q: Which outcome [6] does the source give for COC(=O)C1=C(C)NC(C)=C([N+](=O)[O-])[C@@H]1c1ccccc1C(F)(F)F here?
A: inactive

Q: What about the outcome [7] of the same compound?
A: inactive

Q: And the Potency [8]?
A: 35 µM (active)

Q: Which results are given for C[C@H]1C=C2C=C[C@H](C)[C@H](CC[C@@H]3C[C@@H](O)CC(=O)O3)[C@H]2[C@@H](OC(=O)[C@@H](C)CCO)C1?
A: outcome [6]: inactive; outcome [7]: inactive

Q: Which Potency [3] does the source give for NCCNS(=O)(=O)c1cccc2cnccc12 here?
A: inactive

Q: And the Potency [4]?
A: inactive

Q: And the Potency [18]?
A: inactive

Q: What about the Potency [19] of the same compound?
A: inactive

Q: And the Potency [20]?
A: inactive

Q: With CC#CCOC(=O)c1c(C)nc2sc3c(c2c1N)CC[C@@H](O)C3 as the compound, how does the Potency [1] read?
A: inactive

Q: And the Potency [2]?
A: inactive

Q: What about the Potency [4] of the same compound?
A: inactive

Q: What about the outcome [17] of the same compound?
A: inactive

Q: What does the source list for CC(C)=CCC/C(C)=C/CC/C(C)=C/CO?
A: outcome [9]: inactive; outcome [10]: inactive; outcome [6]: inactive; outcome [7]: inactive; Potency [8]: 31.2 µM (active)

Q: With Cc1cccc(/C=C\c2ccccc2)n1 as the compound, how does the Potency [1] read?
A: 0.794 µM (active)

Q: What about the Potency [2] of the same compound?
A: 2 µM (active)

Q: And the Potency [3]?
A: inactive

Q: And the outcome [17]?
A: inactive

Reference: PubChem BioAssay (NCATS)
